Experimental findings from PubChem BioAssay AID652174 (National Center for Advancing Translational Sciences (NCATS), 2013) are described below.

Each structure is given as a SMILES string. The source made the active and inactive calls. The call rests on the fitted dose curve; in most records, active means well fitted curve in the direction sought with a large enough effect; inactive means no such curve, though single readings can be large or run the other way.

For this assay, the target named is Ubiquitin carboxyl-terminal hydrolase 2 (Homo sapiens) (UniProt O75604). Put plainly: Confirmation Assay for Inhibitors of Ubiquitin-specific Protease USP2a Using CHOP2 as the Reporter: SAR. The conditions noted are these: USP2 core, Ub-CHOP2 reporter, fluorescence 485/531. From the text: Homeostasis of cellular proteins is maintained through a combination of synthesis and degradation. The pathway that accounts for the majority of protein degradation is the ubiquitin-proteasomal pathway. Ubiquitin (Ub) is highly conserved in all cells and the generation of a multi-Ub chain typically targets proteins for degradation by the proteasome. However, ubiquitination is highly reversible and dynamic. Deubiquitination, the reverse process, is catalyzed through the action of enzymes referred to as isopeptidases or deubiquitinating enzymes (DUBs). This group of enzymes is collectively responsible for maintaining adequate pools of free ubiquitin and regulating the ubiquitination status of cellular proteins. […] Thus, this coupled assay gives a fluorescent read-out at excitation/emission wavelengths of 485/531. […]
Ubiquitin carboxyl-terminal hydrolase 2 (Homo sapiens), sequence (O75604 whole entry, looked up): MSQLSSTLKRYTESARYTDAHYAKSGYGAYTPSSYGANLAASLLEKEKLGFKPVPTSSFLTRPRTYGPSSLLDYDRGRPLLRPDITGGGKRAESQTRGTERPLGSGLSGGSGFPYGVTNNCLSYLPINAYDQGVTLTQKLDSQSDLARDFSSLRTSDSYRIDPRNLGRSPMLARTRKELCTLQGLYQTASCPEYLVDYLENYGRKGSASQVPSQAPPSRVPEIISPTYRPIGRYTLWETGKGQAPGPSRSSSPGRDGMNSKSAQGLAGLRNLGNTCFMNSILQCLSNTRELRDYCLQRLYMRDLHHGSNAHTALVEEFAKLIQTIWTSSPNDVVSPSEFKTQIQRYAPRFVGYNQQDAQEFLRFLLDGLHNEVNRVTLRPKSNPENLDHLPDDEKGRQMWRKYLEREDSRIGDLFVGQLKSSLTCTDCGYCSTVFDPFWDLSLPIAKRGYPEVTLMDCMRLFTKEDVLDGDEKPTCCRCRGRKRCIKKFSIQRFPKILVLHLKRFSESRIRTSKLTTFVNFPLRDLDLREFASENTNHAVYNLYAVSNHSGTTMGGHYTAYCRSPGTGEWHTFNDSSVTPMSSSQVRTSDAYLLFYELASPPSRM
The assay buffer, prepared fresh at the day of the assay, contains 20mM Tris-HCl pH 8.0, 2mM CaCl2, 2mM beta-Mercaptoethanol, 0.05% CHAPS. […] Plates were read after 60min RT incubation on a ViewLux (Perkin Elmer) plate reader using the following wavelengths Ex 485nm /Em 531nm. […] Concentration-response curves were fitted to the normalized data and the concentration-response curves were then classified based on curve quality (r2), response magnitude and degree of measured activity. The time zero reading was used to flag fluorescence artifacts. […]
As for `Cc1ccc(S(=O)(=O)Nc2ccccc2C(=O)Nc2nc(-c3ccccc3)cs2)cc1`, the Potency was 11.3 µM (active).

Regarding `Cc1ccc(S(=O)(=O)Nc2ccccc2C(=O)Nc2nc(-c3ccc(Cl)cc3)cs2)cc1`, the Potency was 5.65 µM (active).
